Results from PubChem BioAssay (NCI).
The panel holds about 83,000 compounds, 20% with a hit somewhere; the sample as a whole holds those more often.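 Note: values are percent growth. 100 is the growth of untreated cells, values between 100 and 0 indicate rising inhibition; between -100 and 0 indicates cell death.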 A number with no mark means an inactive call. Calls of active or inactive are those of the source. How the source made its calls: active means growth percent below 10; inactive means the rest.

System: HL-60(TB) leukemia
Assay: NCI-60 one-dose screen, 48 h (100 = growth as untreated, 0 = no growth, -100 = all killed)
Conditions: 10 µM unless noted

Compound | growth
CCOc1ccc2c(c1)/C(=C\C=C\C1CC(C)C3CC(OCC)CCC3N1CC)CC(C)N2CC (stereo not given) | -35.7% (active)
O=C(CC(CC(=O)c1ccccc1)c1ccccn1)c1ccccc1 | 104%
c1ccc2oc(-c3cnc4nonc4n3)cc2c1 | 90.9%
O=S(=O)(NCCNc1nccc(-c2c(-c3cccc(O)c3)nc3occn23)n1)c1cccc(F)c1 | 76.6%
COc1cc(C(=O)/C=C/c2c(-c3cccs3)nc3sccn23)cc(OC)c1OC | 1.04% (active)
COc1c(C(NC(=O)c2ccccc2)c2sccc2C)cc(Cl)c2cccnc12 (stereo not given) | 96.1%
N#Cc1ncc(Br)c(NC2CCCCCC2)n1 | 111%
C#CCn1c(-c2cc(OC)c(OC)cc2Br)nc(-c2ccccc2)c1-c1ccccc1 | 24.5%
O=C(/C=C/CN1CCOCC1)Nc1cc2c(Nc3cccc(Cl)c3F)ncnc2cc1OCCOC(F)F | 89.5%
COc1c(-c2c3sc(=O)[nH]c3nc3c2c(=O)[nH]n3C(C)C)cc2c(c1OC)OCO2 | 93.8%
C[C@H]1[C@H](C)CC[C@]2(C(=O)N3CCN(C)CC3)CC[C@]3(C)C(=CC[C@@H]4[C@@]5(C)C/C(=C/c6ccco6)C(=O)C(C)(C)[C@@H]5CC[C@]43C)[C@H]12 | -39.1% [100 µM] (active)
O=C1c2ccccc2OC=C(c2ccccc2)N1CCCCNc1ccc(S(=O)(=O)Nc2ncccn2)cc1 | 73.1%
CC(NC(=O)C(C)Oc1ccc(Cl)cc1Cl)C(=O)O (stereo not given) | 105%
O=C(O)c1ccc([N+](=O)[O-])cc1S(=O)(=O)O | 108%
COc1cc(/C=C/C(=O)N2CCN(C(=O)c3cc(OC)c(OC)c(OC)c3)CC2)ccc1OCCCN1C(=O)c2cccc3cccc(c23)C1=O | 56.7%
O=C(CSc1nc2c(n1Nc1ccccc1)-c1ccccc1SC2)Nc1nccs1 | 102%
NC(=S)N1N=C(c2ccc(Cl)cc2)CC1c1cc2ccccc2[nH]c1=O (stereo not given) | 75.1%
Cn1cc(-c2nonc2-c2cn(C)c3ccc(Br)cc23)c2ccccc21 | -18.9% (active)
Cn1c(=O)c2c(nc(N3CCCC3)n2C)n(C)c1=O | 95.4%
NS(=O)(=O)c1ccc(NC(=O)/C(=C\c2ccc(Cl)cc2Cl)NC(=O)c2ccccc2)cc1 | 84.8%

Compound | growth
CCOc1ccc(-n2nc(C(=O)Nc3cc(OC)c(OC)c(OC)c3)nc2-c2cc(OC)c(OC)c(OC)c2)cc1 | 98.2%
CCN1C(=O)N(CC)C2C1NN=c1s/c(=C3\C(=O)N(CC(C)(C)C)c4ccccc43)c(=O)n12 (stereo not given) | -26.1% (active)
CCN=C1C=CC(=C(c2ccc(N)cc2)c2ccc(N(CC)CC)c(C)c2)C=C1 | -11% (active)
O=C1/C(=C/c2ccc(F)cc2)CN(C(=O)CCN2CCC(=NO)CC2)C/C1=C\c1ccc(F)cc1 | -8.33% (active)
O=C(Nc1cccc(Oc2nnc(Cl)c3ccccc23)c1)Nc1ccc(Cl)c(C(F)(F)F)c1 | -16.7% (active)
C[C@]12CC[C@@H]3c4cc(OC(F)F)c(OS(N)(=O)=O)cc4CC[C@H]3[C@@H]1CC[C@@H]2O | 1.17% (active)
Fc1ccc(C2CC(c3cccc(Nc4ccncc4)c3)=NN2c2ccccc2)cc1 (stereo not given) | -19.5% (active)
C=C1C(=O)O[C@H]2[C@H]1CC/C(CNC(=O)/C=C/c1ccc(Br)cc1)=C\CC[C@@]1(C)O[C@@H]21 | -15.8% (active)
CCOC(=O)[C@@H]1[C@H](c2ccccc2)[C@H]([N+](=O)[O-])[C@H](c2cn(-c3ccccc3)nc2C)N1Cc1ccccc1 | 77.7%
COc1cc(C2=NOC(c3cc(OC)c(OC)c(OC)c3)C2)ccc1OCCCCOc1cc2c(cc1OC)C(=O)N1CCC[C@H]1C=N2 (stereo not given in full) | -22.7% (active)
Clc1ccc(Nc2nccc(Nc3ccc4[nH]ncc4c3)n2)cc1 | 51.5%
C/C(=N\Nc1ccc([N+](=O)[O-])cn1)c1ccc(N)cc1 | -30.8% (active)
CCN(CC)c1ccc(/C=N/NC(=O)Cc2ccc(Nc3ccnc(C(F)(F)F)c3)cc2)c(O)c1 | 0.765% (active)
CCN1C(=O)N(c2ccccc2)C2NC(=S)N(/N=C/C=C/c3ccccc3)C21 (stereo not given) | -26.4% (active)
c1ccc(N(c2ccccc2)c2ccccc2)cc1 | 94.2%
OCCOCC(F)(F)F | -0.411% (active)
Cn1nc(C(F)(F)F)c(-c2ccc(Cl)c(C(F)(F)F)c2)c1-c1ccc(OCc2ccc(Cl)cc2)cc1O | 9.3% (active)
CC(C)=NNc1ncnc2c1ncn2C1OC(CO)C(O)C1O (stereo not given) | 6.58% (active)
CN(C)c1ccc(/C=N/Nc2nnc3n2N=C(c2ccc(Cl)cc2)CS3)cc1 | 91.4%
CN1CCN(CCOc2ccc(-c3cnc4c(-c5cccc(F)c5F)cnn4c3)cc2)CC1 | -49.9% (active)
